ChEMBL document CHEMBL4513146, “CO-ADD screening of Karazin Kharkiv National University (Ukraine) compounds”
Entries with a potency or affinity are not part of this list.

These compounds were tested on Candida albicans. Conditions: Concentration 32 ug.mL-1; ASSAY_TEST Inhibition of Fungal Growth; detection method Absorption (OD530).
For `COc1cccc(NC(=O)Cn2nc3c(N4CCCC4)nccn3c2=O)c1`, the Inhibition was 2.47%. Work on `COc1cc(OC)c(NC(=O)Cn2nc3c(Oc4ccc(C)cc4)nccn3c2=O)cc1Cl` yielded an Inhibition of 2.42%. `Cc1ccc(C)c(NC(=O)Cn2nc3ccc(-c4ccc(C)c(C)c4)nn3c2=O)c1` gave an Inhibition of 0.94%. For `Cc1cccc(Oc2nccn3c(=O)n(CC(=O)N4CCN(c5ccc(F)cc5)CC4)nc23)c1C`, the Inhibition was -1.43%. `COc1ccc(-c2cc3c4nn(CC(=O)Nc5c(C)cccc5C)c(=O)n4ccn3n2)cc1` gave an Inhibition of 7.22%. `Cc1ccc(-c2cc3c4nn(CC(=O)Nc5ccc6c(c5)OCO6)c(=O)n4ccn3n2)cc1` showed an Inhibition of 9.65%. With `CCOc1ccc(NC(=O)Cn2nc3c(Oc4ccc(C)cc4)nccn3c2=O)cc1` the Inhibition was 0.26%. With `COc1cccc(CNC(=O)CSc2nnc3c(=O)n(-c4ccccc4)ccn23)c1OC` the Inhibition was -1.2%. `Cc1cc(C)cc(Nc2nc(C)cc3nn(CC(=O)Nc4cc(F)cc(F)c4)c(=O)n23)c1` showed an Inhibition of 4.35%. Work on `Cc1ccc(Oc2nccn3c(=O)n(CC(=O)Nc4cccc(Br)c4)nc23)cc1` yielded an Inhibition of 24.3%. `CC(C)NC(=O)CCn1c(=O)c2ccccc2n2c(=O)n(CC#N)nc12` gave an Inhibition of 0.91%. In the case of `CCOc1ccc(C(=O)CSc2nnc3c(=O)n(-c4ccc(C)c(C)c4)ccn23)cc1`, the Inhibition is reported as 10.64%. Work on `COc1ccc(NC(=O)Cn2nc3ccc(Sc4ccccc4)nn3c2=O)cc1` yielded an Inhibition of 3.37%. Compound `CC(C)c1nnc2c(SCC(=O)N3CCN(c4ccccc4F)CC3)nc3ccccc3n12` has an Inhibition of -5.14%. Compound `Cc1ccc(-c2cc3c4nn(CC(=O)Nc5ccccc5F)c(=O)n4ccn3n2)cc1C` has an Inhibition of -0.75%. In the case of `Cc1cc2nn(CC(=O)Nc3cccc(C)c3C)c(=O)n2c(Nc2ccc(C)c(F)c2)n1`, the Inhibition is reported as 5.25%. `Cc1cc2nn(CC(=O)N3CCCc4ccccc43)c(=O)n2c(Nc2ccc(F)cc2)n1` was tested, and the Inhibition was 1.07%. `CSc1ccc(CNC(=O)Cn2nc3c(N4CC(C)CC(C)C4)nccn3c2=O)cc1` (stereo not given) showed an Inhibition of 0.13%. For `CCOc1ccc(NC(=O)Cn2nc3c(N4CCCC(C)C4)nccn3c2=O)cc1` (stereo not given), the Inhibition was 0.78%. Compound `Cc1cc(C)cc(N(Cc2ccccc2F)S(=O)(=O)c2cccn3c(C)nnc23)c1` has an Inhibition of 1.9%. Work on `O=C(CSc1nnc2c(=O)n(-c3ccccc3)ccn12)Nc1cc(F)ccc1F` yielded an Inhibition of 1.57%. For `COc1cccc(-c2nc(CSc3nc4ccccc4n4c(C)nnc34)c(C)o2)c1OC`, the Inhibition was 0.37%. For `O=C(NCc1ccccc1)c1ccc2nn(CC(=O)N3CCN(c4ccc(F)cc4)CC3)c(=O)n2c1`, the Inhibition was 5.32%. In the case of `CN(C)C(=O)CSc1nnc2c(=O)n(-c3ccc(F)cc3)ccn12`, the Inhibition is reported as 3.85%. `CCOc1ccc(NC(=O)Cn2nc3c(Sc4cccc(F)c4)nccn3c2=O)cc1` was tested, and the Inhibition was 0.06%. Compound `Cc1cccc(N(Cc2ccccc2)S(=O)(=O)c2cccn3c(C)nnc23)c1` has an Inhibition of 8.73%. For `Cc1ccc(Nc2cc(C)n3c(=O)n(Cc4cc(=O)n5ccccc5n4)nc3n2)cc1F`, the Inhibition was -0.76%. `Cc1ccc(NC(=O)Cn2nc3ccc(SC(C)(C)C)nn3c2=O)c(C)c1` was tested, and the Inhibition was 1.14%. With `Cc1ccc(Sc2nccn3c(=O)n(CC(=O)N4CCN(c5ccccc5)CC4)nc23)c(C)c1` the Inhibition was 3.52%. In the case of `O=C(Cn1nc2c(Sc3ccccc3)nccn2c1=O)Nc1cc(F)ccc1F`, the Inhibition is reported as 0.26%. `COc1ccc(C(=O)CSc2nnc3c(=O)n(-c4ccc(F)c(F)c4)ccn23)cc1` gave an Inhibition of 2.03%. `Cc1cc(C)c(NC(=O)Cn2nc3c(Sc4ccccc4)nccn3c2=O)c(C)c1` was tested, and the Inhibition was 5.92%. For `CSc1cccc(NC(=O)Cn2nc3ccc(-c4ccccc4)nn3c2=O)c1`, the Inhibition was 3.96%. For `Cc1ccc(F)cc1NC(=O)CSc1nc2ccccc2n2c(C(C)C)nnc12`, the Inhibition was 0.82%. `Cc1ccc(NC(=O)CSc2nc3ccccc3n3cnnc23)c(C)c1` was tested, and the Inhibition was 26.16%. Work on `Cc1ccc(-c2cc3c4nn(CC(=O)Nc5ccc(Cl)cc5)c(=O)n4ccn3n2)cc1C` yielded an Inhibition of 11.19%. For `Cc1nnc2c(SCC(=O)Nc3cccc(Br)c3)nc3ccccc3n12`, the Inhibition was 5.04%. With `COc1ccc(-n2ccn3c(=O)n(Cc4ccccc4Cl)nc3c2=O)cc1Cl` the Inhibition was 1.04%. Compound `COc1cc(NC(=O)C(C)Sc2nnc3c(=O)n(-c4cccc(OC)c4)ccn23)cc(OC)c1` (stereo not given) has an Inhibition of -0.84%. For `COc1ccc(NC(=O)C(C)Sc2nnc3c(=O)n(-c4ccccc4)ccn23)cc1` (stereo not given), the Inhibition was 1.79%.
